Results filed as inconclusive are left out. Activity calls are given as the source filed them. Unless noted, calls come from the whole dose curve; as a rule, active = well fitted curve in either direction with a large enough effect (not every such curve was filed as active); inconclusive = small, poorly fitted or top-dose-only effect, or another doubt; inactive = flat fitted curve, though single readings scatter.
Tests used:
[1] = molecular target: Lysosomal acid glucosylceramidase (Homo sapiens) (UniProt P04062); assay: Glucocerebrosidase-p2 (AID 348; in the data active = potency below about 10 µM; note: potency is the fitted concentration of half-maximal effect); settings: purified GBA, blue fluorogenic substrate, 40 min
Procedure, shortened: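 Normal human glucocerebrosidase (0.2 nM) with blue fluorogenic substrate (80 uM final) in citrate/phosphate pH 5.9 with 10mM sodium taurocholate, 0.01% tween-20; 40 min RT, NaOH/glycine stop; fluorescence Ex 365/Em 440; AC50 from a titration from 0.6 nM upwards.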

[2] = AP1 Signaling Pathway (AID 357); settings: ME-180 AP-1-bla reporter, EGF-induced, beta-lactamase ratio, 5 h; at 7.69 µM (top of the series) unless noted;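 note: ME-180 reporter cells stimulated with EGF at its EC50 level; % is set by controls: 0 for no effect and ±100 for the full control effect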
Procedure, shortened: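 A ratiometric CCF4 readout (405 nm excitation; 460 and 530 nm emission) quantified AP-1-driven beta-lactamase in ME-180 cells after 5 h with compound and EC50 EGF; AC50 values were derived for activators and inhibitors.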

[3] = molecular target: Cytochrome P450 1A2 (Homo sapiens) (UniProt P05177); assay: p450-cyp1a2 (AID 410; calls by dose curve; note: potency is the fitted concentration of half-maximal effect;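 for activity change, negative = inhibition: -100% = full effect of reference inhibitor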); settings: recombinant CYP1A2, luciferin-ME demethylation, luminescence; series mostly up to 11.4 µM
Procedure, shortened: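 Read-out is luminescence from luciferin produced by CYP1A2 demethylation of Luciferin-ME (100uM, at Km). Detection reagent stopped the 60 min NADPH-dependent reaction; signals were normalized to 57 uM furafylline.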

[4] = NFAT Signaling Pathway (AID 444); settings: Jurkat NFAT-bla M1, carbachol, beta-lactamase ratio, 5 h; at 7.69 µM (top of the series) unless noted;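 note: carbachol stimulus at about its EC50 of 1 µM final; % is set by controls: 0 for no effect and ±100 for the full control effect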
Procedure, shortened: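 Read-out: CCF4 FRET ratio (460 nm/530 nm) after 1 h RT dye loading, used for %activity and AC50 from titration series. Cells: Jurkat NFAT-β-lactamase/M1 line, treated with compound plus 1 uM carbachol for 5 h, 37 °C.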

[5] = Stat Signaling Pathway (AID 446); settings: ME-180 (cervical carcinoma) SIE beta-lactamase reporter, IL-6 stimulated, 5 h; at 7.69 µM (top of the series) unless noted;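 note: ME-180 cervical cancer cells given 40 pM IL-6 alongside compound; SIE-controlled beta-lactamase reporter measured as 460/530 nm FRET emission ratio; % is set by controls: 0 for no effect and ±100 for the full control effect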
Procedure, shortened: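 Overnight-plated ME-180 cells bearing a STAT Inducible Element beta-lactamase reporter; 5 h co-exposure to compound and 40 pM IL-6; values normalized to 300 pM IL-6 and 125 nM JAK inhibitor controls.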

[6] = molecular target: Mitogen-activated protein kinase 10 (Mus musculus) (UniProt Q61831); assay: JNK3 AlphaScreen Assay (AID 530); settings: JNK3 lysate, c-Jun phosphorylation; series mostly up to 11.4 µM;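 note: kinase came from lysate of stimulated human HepG2 cells; signal reports phosphorylation of biotinylated GST-cJun 1-79 at Ser73 with 10 µM ATP; % is set by controls: 0 for no effect and ±100 for the full control effect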
Procedure, shortened: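 Kinase buffer: 20 mM Tris-HCl pH 7.6, 10 mM MgCl2, 1 mM DTT, 0.1 mM Na3VO4, 0.01% Tween-20; ATP 10 uM. Substrate biotin-GST-cJun(1-79), enzyme from activated HepG2 lysates. Detection by Ser73 phospho-antibody AlphaScreen.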

[7] = molecular target: 3',5'-cyclic-AMP phosphodiesterase 4B (Homo sapiens) (UniProt Q07343); assay: qHTS Assay for Inhibitors of PDE-IV (AID 607; active = well fitted activation curve with a large enough effect in the main read-out, with a control signal flat, not every such curve was filed as active; note: % of control where 0% means no effect); settings: HEK293 ACTOne CNG channel cells, membrane potential fluorescence; series mostly up to 22.9 µM
Procedure, shortened: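 Live HEK293 cells with a modified cyclic nucleotide-gated (CNG) channel report intracellular cAMP via membrane-potential dye fluorescence (ex 535/em 590 nm). Endogenous PDE-IV was targeted. Compounds were tested at up to 22.9 uM final; RO 20-1724 100 uM served as control.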

[8] = molecular target: Cytochrome P450 3A4 (Homo sapiens) (UniProt P08684); assay: qHTS Assay for Inhibitors and Substrates of Cytochrome P450 3A4 (AID 884; active = well fitted curve in the direction sought with a large enough effect; an effect the other way counts as inactive or inconclusive; note: nearly all actives have a fitted effect of over 50% in size; note: potency is the fitted concentration of half-maximal effect); settings: recombinant CYP3A4, Luciferin-PPXE luminescence; series mostly up to 57.1 µM
Procedure, shortened: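 Luminescent readout of luciferin produced by CYP3A4 (20 nM) dealkylation of Luciferin-PPXE, 25 uM (its KM). NADPH-driven reaction ran 60 min at RT after 10 min compound preincubation; data scaled to 57 uM ketoconazole as 100% inhibition.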

[9] = molecular target: ATP-dependent 6-phosphofructokinase (Trypanosoma brucei brucei) (UniProt O15648); assay: qHTS Assay to Find Inhibitors of T. brucei phosphofructokinase: hit validation (AID 492961; active = well fitted curve in the direction sought with a large enough effect; an effect the other way counts as inactive or inconclusive); settings: T. brucei PFK, ADP-Glo luminescence; series mostly up to 51.4 µM
Procedure, shortened: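 In this biochemical qHTS validation, titrated compounds were tested against 1.25 nM PFK with 0.1 mM ATP and 0.5 mM F6P. Percent activity came from controls lacking or containing enzyme.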

[10] = qHTS profiling for inhibitors of Plasmodium falciparum proliferation (AID 504749; active = well fitted curve in the direction sought with a large enough effect; an effect the other way counts as inactive or inconclusive;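 note: 0% = DMSO vehicle and full inhibition = artemisinin control; nearly all actives have a fitted effect of over 60% in size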); settings: P. falciparum in erythrocytes, SYBR Green DNA, 72 h, at 28.7 µM (top of the series)
Procedure, shortened: (§1)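 In a 72 h erythrocytic culture (37 C, humidified, 5% CO2) at 2.5% hematocrit and 0.3% starting parasitemia, compounds were tested; SYBR Green I in detergent lysis buffer stained parasite DNA overnight.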

[11] = system: CP203; assay: as above; settings: P. falciparum in erythrocytes, SYBR Green DNA, 72 h; series mostly up to 28.7 µM
Procedure, shortened: as §1

[12] = system: DFO2036; assay: as above; settings: P. falciparum in erythrocytes, SYBR Green DNA, 72 h; series mostly up to 28.7 µM
Procedure, shortened: as §1

[13] = system: W2; assay: as above; settings: P. falciparum in erythrocytes, SYBR Green DNA, 72 h; series mostly up to 28.7 µM
Procedure, shortened: as §1

[14] = molecular target: Glucocorticoid receptor (Homo sapiens) (UniProt P04150); assay: GR-EFC Redistribution (AID 451; calls by dose curve; note: potency is the fitted concentration of half-maximal effect); settings: CHO-K1 GR-EFC translocation, beta-gal luminescence, 2 h
Procedure, shortened: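 Translocation of GR-ED fusion to nuclear EA restores b-gal, read by luminescence after 1 h room-temperature detection. Engineered CHO-K1 biosensor cells, 1,000/well, exposed 2 h at 37 C to titrations up to 46 uM final.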

[15] = molecular target: Glucocorticoid receptor (Homo sapiens) (UniProt P04150); assay: GR-GFP Redistribution (AID 450;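 active = compounds whose dose series gives a full or clear partial fitted curve of increased nuclear translocation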; note: potency is the fitted concentration of half-maximal effect); settings: U2OS GR-GFP nuclear translocation, laser cytometry, 2 h
[16] = molecular target: Cytochrome P450 2C9 (Homo sapiens) (UniProt P11712); assay: qHTS Assay for Inhibitors and Substrates of Cytochrome P450 2C9 (AID 883; active = well fitted curve in the direction sought with a large enough effect; an effect the other way counts as inactive or inconclusive; note: potency is the fitted concentration of half-maximal effect; nearly all actives have a fitted effect of over 60% in size); settings: recombinant CYP2C9, luciferin-H luminescence, 60 min; series mostly up to 11.4 µM
Procedure, shortened: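 Inhibition of CYP2C9 is scored as loss of luminescence, with 57uM sulphaphenazole defining 100% inhibition. Substrate Luciferin-H is used at 100uM, equal to its KM; enzyme at 10nM in 25mM KPO4, 60 min at 37C with NADPH regeneration.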

[17] = molecular target: Cytochrome P450 3A4 (Homo sapiens) (UniProt P08684); assay: qHTS Assay for Activators of Cytochrome P450 3A4 (AID 885; active = well fitted curve in the direction sought with a large enough effect; an effect the other way counts as inactive or inconclusive; note: nearly all actives have a fitted effect of over 65% in size); settings: recombinant CYP3A4, Luciferin-PPXE luminescence, 60 min; series mostly up to 11.4 µM
Procedure, shortened: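 Using 20nM recombinant human CYP3A4 in potassium phosphate (200mM), substrate Luciferin-PPXE at 25uM, luminescent luciferin detection followed a 60-min RT NADPH reaction; data scaled to 57 uM ketoconazole.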

[18] = molecular target: Cytochrome P450 2C19 (Homo sapiens) (UniProt P33261); assay: qHTS Assay for Inhibitors and Substrates of Cytochrome P450 2C19 (AID 899; active = well fitted curve in the direction sought with a large enough effect; an effect the other way counts as inactive or inconclusive; note: nearly all actives have a fitted effect of over 60% in size; note: potency is the fitted concentration of half-maximal effect); settings: recombinant CYP2C19, luciferin-H EGE luminescence; series mostly up to 11.4 µM
Procedure, shortened: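 5nM enzyme + 10uM Luciferin-H EGE (=KM), 50mM KPO4; cpd pin-transferred, 10 min 37C; NADPH regen, 60 min 37C; stopped w/ luciferin detection reagent, 20 min; luminescence. Normalized to 57uM ketoconazole (AC100).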

[19] = molecular target: Cytochrome P450 2D6 (Homo sapiens) (UniProt P10635); assay: qHTS Assay for Inhibitors and Substrates of Cytochrome P450 2D6 (AID 891; active = well fitted curve in the direction sought with a large enough effect; an effect the other way counts as inactive or inconclusive; note: potency is the fitted concentration of half-maximal effect; nearly all actives have a fitted effect of over 60% in size); settings: recombinant CYP2D6, luciferin-ME EGE luminescence; series mostly up to 11.4 µM
Procedure, shortened: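 Luminescent read-out of luciferin formed by 5 nM human CYP2D6 demethylating 30 uM Luciferin-ME EGE (Km level) over 60 min at room temperature after NADPH regeneration addition. Data normalized to full inhibition by 1.43 uM quinidine.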

Sequence of Cytochrome P450 1A2 (Homo sapiens) (P05177 whole entry, looked up): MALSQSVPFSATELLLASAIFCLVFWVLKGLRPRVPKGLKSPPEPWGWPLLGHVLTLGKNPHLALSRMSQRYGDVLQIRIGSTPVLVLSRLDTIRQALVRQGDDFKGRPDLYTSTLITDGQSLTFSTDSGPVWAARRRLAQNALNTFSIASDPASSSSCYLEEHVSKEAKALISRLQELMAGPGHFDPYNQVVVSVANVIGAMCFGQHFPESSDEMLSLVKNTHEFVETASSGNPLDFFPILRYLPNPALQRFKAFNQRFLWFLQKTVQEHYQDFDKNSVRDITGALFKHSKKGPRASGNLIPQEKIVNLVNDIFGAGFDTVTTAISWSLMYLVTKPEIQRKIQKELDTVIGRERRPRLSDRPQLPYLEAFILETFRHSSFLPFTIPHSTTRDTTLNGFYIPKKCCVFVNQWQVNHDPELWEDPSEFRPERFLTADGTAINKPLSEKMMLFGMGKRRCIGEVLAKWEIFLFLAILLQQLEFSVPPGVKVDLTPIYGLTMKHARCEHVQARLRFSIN
Sequence of 3',5'-cyclic-AMP phosphodiesterase 4B (Homo sapiens) (Q07343 whole entry, looked up): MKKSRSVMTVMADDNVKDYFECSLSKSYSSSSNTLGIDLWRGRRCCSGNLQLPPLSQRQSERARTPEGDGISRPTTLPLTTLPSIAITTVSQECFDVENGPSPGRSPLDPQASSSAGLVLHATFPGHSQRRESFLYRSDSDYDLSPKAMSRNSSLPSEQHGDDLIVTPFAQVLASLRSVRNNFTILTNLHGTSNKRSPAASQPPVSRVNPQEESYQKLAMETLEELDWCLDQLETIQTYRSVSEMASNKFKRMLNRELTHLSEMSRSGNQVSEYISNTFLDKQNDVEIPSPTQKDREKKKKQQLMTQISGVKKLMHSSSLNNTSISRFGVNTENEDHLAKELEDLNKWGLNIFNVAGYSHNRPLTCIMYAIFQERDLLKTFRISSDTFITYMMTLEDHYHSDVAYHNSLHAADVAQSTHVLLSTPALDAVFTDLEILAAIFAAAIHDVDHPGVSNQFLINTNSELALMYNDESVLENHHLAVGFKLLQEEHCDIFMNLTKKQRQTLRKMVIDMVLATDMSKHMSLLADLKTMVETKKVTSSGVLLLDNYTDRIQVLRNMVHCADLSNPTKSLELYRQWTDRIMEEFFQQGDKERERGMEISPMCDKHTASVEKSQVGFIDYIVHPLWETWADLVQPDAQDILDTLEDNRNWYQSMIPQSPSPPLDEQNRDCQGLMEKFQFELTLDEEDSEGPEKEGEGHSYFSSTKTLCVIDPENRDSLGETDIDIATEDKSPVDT
Sequence of Glucocorticoid receptor (Homo sapiens) (P04150 whole entry, looked up, the tested form may be a part): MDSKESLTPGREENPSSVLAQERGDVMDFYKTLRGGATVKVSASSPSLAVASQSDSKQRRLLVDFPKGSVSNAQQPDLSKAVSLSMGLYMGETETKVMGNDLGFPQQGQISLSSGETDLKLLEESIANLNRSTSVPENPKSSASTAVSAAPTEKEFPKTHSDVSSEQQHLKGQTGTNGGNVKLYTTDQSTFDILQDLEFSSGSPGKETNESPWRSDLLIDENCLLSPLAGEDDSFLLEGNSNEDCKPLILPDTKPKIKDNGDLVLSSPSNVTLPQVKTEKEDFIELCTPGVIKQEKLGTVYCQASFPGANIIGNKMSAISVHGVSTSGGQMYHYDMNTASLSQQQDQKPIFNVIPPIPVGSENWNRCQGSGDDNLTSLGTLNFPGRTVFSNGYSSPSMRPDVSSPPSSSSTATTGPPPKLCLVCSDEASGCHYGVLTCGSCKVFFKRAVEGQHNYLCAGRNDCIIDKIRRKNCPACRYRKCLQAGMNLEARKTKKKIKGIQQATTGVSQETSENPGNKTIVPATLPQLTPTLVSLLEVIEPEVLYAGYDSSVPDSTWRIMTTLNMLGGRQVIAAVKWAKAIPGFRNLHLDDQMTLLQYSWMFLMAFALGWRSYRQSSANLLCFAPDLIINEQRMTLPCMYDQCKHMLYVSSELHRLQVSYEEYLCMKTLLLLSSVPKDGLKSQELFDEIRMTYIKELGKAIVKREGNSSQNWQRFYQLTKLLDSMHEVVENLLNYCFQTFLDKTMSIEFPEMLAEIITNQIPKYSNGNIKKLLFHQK
Sequence of Cytochrome P450 2C19 (Homo sapiens) (P33261 whole entry, looked up): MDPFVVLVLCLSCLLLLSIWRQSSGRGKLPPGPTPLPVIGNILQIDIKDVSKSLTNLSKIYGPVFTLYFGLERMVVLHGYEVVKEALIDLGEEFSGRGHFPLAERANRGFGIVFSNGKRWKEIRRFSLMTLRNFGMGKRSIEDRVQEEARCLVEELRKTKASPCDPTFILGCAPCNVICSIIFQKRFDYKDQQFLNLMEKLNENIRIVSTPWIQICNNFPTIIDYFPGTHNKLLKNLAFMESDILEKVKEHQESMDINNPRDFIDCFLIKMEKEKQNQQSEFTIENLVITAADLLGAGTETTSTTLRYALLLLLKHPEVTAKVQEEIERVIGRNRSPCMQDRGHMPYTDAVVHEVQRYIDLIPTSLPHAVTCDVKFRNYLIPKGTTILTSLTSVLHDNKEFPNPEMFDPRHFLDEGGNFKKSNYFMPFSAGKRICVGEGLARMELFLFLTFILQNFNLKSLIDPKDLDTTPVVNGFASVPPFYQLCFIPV
Sequence of Lysosomal acid glucosylceramidase (Homo sapiens) (P04062 whole entry, looked up): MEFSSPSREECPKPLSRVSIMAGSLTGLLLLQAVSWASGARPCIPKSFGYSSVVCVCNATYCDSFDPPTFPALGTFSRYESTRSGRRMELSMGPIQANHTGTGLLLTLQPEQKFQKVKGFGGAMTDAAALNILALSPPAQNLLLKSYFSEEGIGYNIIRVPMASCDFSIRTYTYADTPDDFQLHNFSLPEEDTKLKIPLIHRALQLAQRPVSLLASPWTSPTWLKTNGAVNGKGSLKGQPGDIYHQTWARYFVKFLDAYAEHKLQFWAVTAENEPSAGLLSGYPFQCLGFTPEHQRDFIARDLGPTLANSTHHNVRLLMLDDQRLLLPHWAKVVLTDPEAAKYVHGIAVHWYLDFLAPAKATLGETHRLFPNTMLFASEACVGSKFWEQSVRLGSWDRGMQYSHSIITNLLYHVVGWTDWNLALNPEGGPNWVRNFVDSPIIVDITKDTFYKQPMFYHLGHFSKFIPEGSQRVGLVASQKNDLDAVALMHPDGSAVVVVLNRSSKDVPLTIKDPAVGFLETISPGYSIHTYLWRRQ
Sequence of Cytochrome P450 3A4 (Homo sapiens) (P08684 whole entry, looked up): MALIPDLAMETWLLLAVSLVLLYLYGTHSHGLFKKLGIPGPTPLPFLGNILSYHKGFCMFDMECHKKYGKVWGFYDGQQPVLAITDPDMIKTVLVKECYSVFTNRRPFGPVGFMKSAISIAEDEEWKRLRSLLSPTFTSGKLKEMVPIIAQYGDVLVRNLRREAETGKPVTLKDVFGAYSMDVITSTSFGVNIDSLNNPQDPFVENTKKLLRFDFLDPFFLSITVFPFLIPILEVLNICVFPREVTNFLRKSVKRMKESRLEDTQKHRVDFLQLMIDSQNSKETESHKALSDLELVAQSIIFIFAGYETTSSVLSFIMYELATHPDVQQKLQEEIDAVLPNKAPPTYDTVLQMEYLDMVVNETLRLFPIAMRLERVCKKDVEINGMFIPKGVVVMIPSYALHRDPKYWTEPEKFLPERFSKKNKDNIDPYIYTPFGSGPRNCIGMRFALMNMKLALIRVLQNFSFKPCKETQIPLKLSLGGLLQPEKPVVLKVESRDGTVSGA
Sequence of Cytochrome P450 2C9 (Homo sapiens) (P11712 whole entry, looked up): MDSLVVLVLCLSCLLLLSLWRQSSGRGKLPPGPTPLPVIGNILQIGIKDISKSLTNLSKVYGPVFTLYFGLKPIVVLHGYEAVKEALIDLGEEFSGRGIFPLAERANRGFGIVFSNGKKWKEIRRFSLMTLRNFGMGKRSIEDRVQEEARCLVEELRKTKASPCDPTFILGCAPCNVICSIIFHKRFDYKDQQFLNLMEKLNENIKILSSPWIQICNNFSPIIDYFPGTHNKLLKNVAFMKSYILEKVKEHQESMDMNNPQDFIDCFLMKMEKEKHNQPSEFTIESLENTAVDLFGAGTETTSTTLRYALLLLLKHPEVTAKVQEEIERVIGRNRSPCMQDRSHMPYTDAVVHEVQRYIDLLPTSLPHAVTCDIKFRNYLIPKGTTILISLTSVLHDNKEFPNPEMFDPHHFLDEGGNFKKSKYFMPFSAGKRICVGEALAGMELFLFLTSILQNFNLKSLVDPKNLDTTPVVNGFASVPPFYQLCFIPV
Sequence of Cytochrome P450 2D6 (Homo sapiens) (P10635 whole entry, looked up): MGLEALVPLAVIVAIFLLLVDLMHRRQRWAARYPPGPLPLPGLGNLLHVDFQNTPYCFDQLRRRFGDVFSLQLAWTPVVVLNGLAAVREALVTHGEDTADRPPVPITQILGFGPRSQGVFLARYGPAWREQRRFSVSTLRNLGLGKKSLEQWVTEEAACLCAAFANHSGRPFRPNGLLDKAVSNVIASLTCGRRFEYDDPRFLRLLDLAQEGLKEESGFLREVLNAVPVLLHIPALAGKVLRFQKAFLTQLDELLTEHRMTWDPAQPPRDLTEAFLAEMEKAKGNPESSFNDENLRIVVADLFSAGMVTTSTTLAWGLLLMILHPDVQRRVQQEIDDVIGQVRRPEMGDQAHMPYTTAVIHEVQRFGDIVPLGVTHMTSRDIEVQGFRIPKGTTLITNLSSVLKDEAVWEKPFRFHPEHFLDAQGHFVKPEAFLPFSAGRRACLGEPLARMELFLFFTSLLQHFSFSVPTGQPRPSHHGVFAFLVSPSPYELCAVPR

N[C@@H](Cc1ccccc1)C(=O)O
inactive: Potency [1] > 11.4 µM | activity change, negative = inhibition [2] 3.61% | Potency [3] | activity change, negative = inhibition [4] 14.5% | activity, negative = inhibition [5] 12.6% | Potency [6] | Potency [7] | Potency [8] | outcome [9] | activity, negative = inhibition ([10]; parasite line A) 4.49% | activity, negative = inhibition ([10]; parasite line B) -0.635% | Potency [11] | Potency [12] | Potency [13]

Nc1nc(-c2ccccc2)c(-c2ccccc2)c(-c2nc(N)nc(-c3ccccc3)c2-c2ccccc2)n1
inactive: Potency [1] > 11.4 µM | activity change, negative = inhibition [2] -1.08% | Potency [3] | activity change, negative = inhibition [4] 16.1% | activity, negative = inhibition [5] 3.19% | Potency [14] > 9.22 µM | Potency [6] | Potency [7]

NCCSc1nc2ccccc2s1
inactive: Potency [1] > 11.4 µM | activity change, negative = inhibition [2] 1.91% | activity change, negative = inhibition [4] 7.28% | Potency [15] > 46 µM | Potency [14] > 9.22 µM | Potency [6] | Potency [7] | Potency [17]
active: Potency [3] 316 nM | Potency [16] 1.58 µM | Potency [8] 3.16 µM | Potency [18] 1.58 µM

COc1cc(-c2[o+]c3cc(O)cc(O)c3cc2O)cc(O)c1O
inactive: Potency [1] > 11.4 µM | activity change, negative = inhibition [2] 19.4% | activity change, negative = inhibition [3] -19.9% [at 2.29 µM] | activity change, negative = inhibition [4] 20.3% | activity, negative = inhibition [5] 0.423% | Potency [6] | Potency [7]

O=C(O)CS(=O)c1ccc2c3c(cccc13)C(=O)c1ccccc1-2 (stereo unspecified)
inactive: Potency [1] > 11.4 µM | activity change, negative = inhibition [2] -22.7% | activity change, negative = inhibition [4] -13.9% | activity, negative = inhibition [5] 1.69% | Potency [14] > 9.22 µM | Potency [6] | Potency [7] | Potency [17]
active: Potency [3] 63.1 nM

CO[C@@H](NC(N)=O)C(=O)O
inactive: Potency [1] > 11.4 µM | activity change, negative = inhibition [2] -1% | activity change, negative = inhibition [3] -6.4% [at 2.29 µM] | activity change, negative = inhibition [4] 1.38% | activity, negative = inhibition [5] 8.15% | Potency [14] > 9.22 µM | Potency [6] | Potency [7]

O=C(O)CSc1nc2ccccc2[nH]1
inactive: Potency [1] > 11.4 µM | activity change, negative = inhibition [2] 3.97% | Potency [3] | activity change, negative = inhibition [4] -2.37% | Potency [15] > 46 µM | Potency [14] > 9.22 µM | Potency [6] | Potency [7]

c1c[nH]c(CN2CCOCC2)n1
inactive: Potency [1] > 11.4 µM | activity change, negative = inhibition [2] 6.52% | Potency [3] | activity change, negative = inhibition [4] 6.99% | Potency [15] > 46 µM | Potency [14] > 9.22 µM | Potency [6] | Potency [7]

CC(C)CSC[C@@H]1O[C@H](n2cnc3c(N)nccc32)[C@H](O)[C@@H]1O
inactive: Potency [1] > 11.4 µM | activity change, negative = inhibition [2] 4.75% | Potency [3] | activity change, negative = inhibition [4] 12.1% | Potency [15] > 46 µM | Potency [14] > 9.22 µM | Potency [6] | Potency [7]

O=C(O)C[C@H](S)C(=O)O
inactive: Potency [1] > 11.4 µM | activity change, negative = inhibition [2] -3.09% | Potency [3] | activity, negative = inhibition [5] -8.04% | Potency [15] > 46 µM | Potency [14] > 9.22 µM | Potency [6] | Potency [7]

CN(C)CCCN1c2ccccc2Sc2cnccc21
active: Potency [3] 501 nM | Potency [19] 1.58 µM
inactive: Potency [1] > 11.4 µM | activity change, negative = inhibition [2] 6.06% | activity change, negative = inhibition [4] -14.8% | Potency [15] > 46 µM | Potency [14] > 9.22 µM | Potency [6] | Potency [7] | Potency [17]

O=c1c[n+](CCCC[n+]2cc(=O)o[nH]2)[nH]o1
inactive: Potency [1] > 11.4 µM | activity change, negative = inhibition [2] 4.96% | Potency [3] | activity change, negative = inhibition [4] -11% | Potency [15] > 46 µM | Potency [14] > 9.22 µM | Potency [6] | Potency [7] | Potency [18]

CC(C)NC[C@@H](O)c1ccc(O)c2ncccc12
inactive: Potency [1] > 11.4 µM | activity change, negative = inhibition [2] -5.62% | activity change, negative = inhibition [3] -12.1% [at 2.29 µM] | activity change, negative = inhibition [4] 14% | Potency [15] > 46 µM | Potency [14] > 9.22 µM | Potency [6] | Potency [7] | Potency [18]

COc1ccccc1CCn1c(=O)c(-c2ccc(F)cc2)nc2cncnc21
inactive: Potency [1] > 11.4 µM | activity change, negative = inhibition [2] -8.06% | activity change, negative = inhibition [4] -26.6% | Potency [15] > 9.22 µM | Potency [14] > 46 µM | Potency [6] | Potency [17]
active: Potency [3] 1000 nM | Potency [16] 3.98 µM | Potency [8] 3.98 µM | Potency [18] 0.316 µM

Oc1c(CN2CCN(c3ccccc3)CC2)cc(Br)c2cccnc12
inactive: Potency [1] > 11.4 µM | activity change, negative = inhibition [2] 3.27% | activity, negative = inhibition [5] -0.132% | Potency [15] > 46 µM | Potency [14] > 9.22 µM | Potency [6] | Potency [7]
active: Potency [3] 1260 nM

COCCn1c(=O)c(-c2ccc(OC)cc2)nc2cnc(OC)nc21
active: Potency [3] 3160 nM
inactive: Potency [1] > 11.4 µM | activity change, negative = inhibition [2] 2.45% | activity change, negative = inhibition [4] 8.31% | Potency [15] > 9.22 µM | Potency [14] > 46 µM | Potency [6] | Potency [7] | Potency [17]

Reference: PubChem BioAssay (NCATS)
